According to the supplement of paper PMC10849652:
The full data set covers some 7,900 targets. This sample favours those with a hit. About 0.6% of all pairs of compound and target were hits. Values without a mark were called inactive.

What was measured:
Assay in all cases: log2 fold change, soluble protein after heating vs DMSO (PISA); higher = thermal stabilisation; K562 cells, 10 uM, 30 min; active = over 0.2 and 3.5 SD of the protein, either way, in both replicates (recomputed)
[1] = compound: CC[C@@H]1C(=O)N(C)c2cnc(Nc3ccc(C(=O)NC4CCN(C)CC4)cc3OC)nc2N1C1CCCC1
In short: (§1)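 K562 cells at 2×10^6 cells/mL were exposed to 10 μM compound for 30 min, then aliquots were heated for 3 min across 48°C-58°C, pooled, and extracted in PBS containing 0.5% NP-40 at 4°C. The supernatant after 21,000xg for 90 min was taken as soluble protein and measured by TMTpro 16plex LC-MS/MS with channel sums equalised. Thermal stability is reported relative to control samples, with values from duplicates. Fold changes are given on a log2 scale.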

[2] = compound: CC[C@@H]1C(=O)N(C)c2cnc(Nc3ccc(C(=O)N[C@H]4CC[C@H](N5CCN(CC6CC6)CC5)CC4)cc3OC)nc2N1C(C)C [volasertib]
In short: as §1

[3] = compound: CC[C@H](C)N1C=C(C2=C(C=C(C=C21)C3=CN=C(C=C3)N4CCNCC4)C(=O)NCC5=C(C=C(NC5=O)C)C)C
In short: as §1

[4] = compound: CC[C@H](C)[C@@H](C(=O)N[C@@H]([C@@H](C)O)C(=O)N[C@@H](CC(C)C)C(=O)[C@]1(CO1)C)NC(=O)[C@H]([C@@H](C)CC)N(C)C(=O)C [epoxomicin]
In short: as §1

[5] = compound: CCn1c(C(=O)N(C2CC2)C2CC2)cc2c3c(ncn3C)c(Nc3cc(C)n(C)n3)nc21
In short: as §1

[6] = compound: CCn1cc(-c2ccnc3[nH]c(-c4cccc(CN(C)C)c4)cc23)c(-c2ccc(NC(=O)N(C)C)cc2)n1
In short: as §1

[7] = compound: CN(C)CC(=O)Nc1ccc2[nH]c(=O)c3ccccc3c2c1
In short: as §1

[8] = compound: CN(CCOC1=CC=C(C=C1)C[C@H]2C(=O)NC(=O)S2)C3=CC=CC=N3 (racemic) [rosiglitazone]
In short: as §1

[9] = compound: CN1C2=C(C3=C1C(=O)N(N=C3)CC4=CC(=CC=C4)N)SC(=C2)S(=O)C
In short: as §1

[10] = compound: CN1CCC(CNc2ccc3ncc(-c4cccc(OC(F)(F)F)c4)n3n2)CC1
In short: as §1

UniProt Q15059, sequence (Q15059 whole entry, looked up): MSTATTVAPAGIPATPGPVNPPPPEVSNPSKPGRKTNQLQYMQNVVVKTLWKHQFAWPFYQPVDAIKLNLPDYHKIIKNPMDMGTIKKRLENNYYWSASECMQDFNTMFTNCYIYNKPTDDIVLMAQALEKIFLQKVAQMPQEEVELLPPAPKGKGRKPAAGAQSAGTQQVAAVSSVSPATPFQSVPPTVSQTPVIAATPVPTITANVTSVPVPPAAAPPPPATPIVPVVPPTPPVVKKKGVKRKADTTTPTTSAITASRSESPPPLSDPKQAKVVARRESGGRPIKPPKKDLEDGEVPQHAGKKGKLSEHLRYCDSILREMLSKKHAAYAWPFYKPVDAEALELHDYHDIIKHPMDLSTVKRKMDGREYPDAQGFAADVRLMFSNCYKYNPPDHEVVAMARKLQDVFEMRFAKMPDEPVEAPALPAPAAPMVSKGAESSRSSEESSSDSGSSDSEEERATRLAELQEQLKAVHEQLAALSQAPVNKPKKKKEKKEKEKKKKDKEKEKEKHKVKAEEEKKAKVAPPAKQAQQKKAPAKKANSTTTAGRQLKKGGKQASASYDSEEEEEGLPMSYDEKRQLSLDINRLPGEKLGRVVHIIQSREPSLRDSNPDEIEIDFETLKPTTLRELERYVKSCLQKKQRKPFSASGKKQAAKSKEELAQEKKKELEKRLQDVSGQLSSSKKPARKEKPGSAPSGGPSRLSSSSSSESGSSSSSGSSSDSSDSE
UniProt Q96CW1, sequence (Q96CW1 whole entry, looked up): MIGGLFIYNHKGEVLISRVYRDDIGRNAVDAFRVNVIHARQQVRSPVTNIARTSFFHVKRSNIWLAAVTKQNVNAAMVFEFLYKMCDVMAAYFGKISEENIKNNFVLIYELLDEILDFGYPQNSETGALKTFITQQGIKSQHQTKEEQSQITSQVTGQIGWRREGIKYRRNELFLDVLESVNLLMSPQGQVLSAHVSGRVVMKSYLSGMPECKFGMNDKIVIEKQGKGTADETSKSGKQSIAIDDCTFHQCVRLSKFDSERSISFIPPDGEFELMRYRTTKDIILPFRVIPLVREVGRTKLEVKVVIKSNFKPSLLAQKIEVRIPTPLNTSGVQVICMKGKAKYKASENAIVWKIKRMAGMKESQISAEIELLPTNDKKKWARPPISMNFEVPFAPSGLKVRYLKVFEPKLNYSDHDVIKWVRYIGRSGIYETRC
UniProt Q9UQB8, sequence (Q9UQB8 whole entry, looked up): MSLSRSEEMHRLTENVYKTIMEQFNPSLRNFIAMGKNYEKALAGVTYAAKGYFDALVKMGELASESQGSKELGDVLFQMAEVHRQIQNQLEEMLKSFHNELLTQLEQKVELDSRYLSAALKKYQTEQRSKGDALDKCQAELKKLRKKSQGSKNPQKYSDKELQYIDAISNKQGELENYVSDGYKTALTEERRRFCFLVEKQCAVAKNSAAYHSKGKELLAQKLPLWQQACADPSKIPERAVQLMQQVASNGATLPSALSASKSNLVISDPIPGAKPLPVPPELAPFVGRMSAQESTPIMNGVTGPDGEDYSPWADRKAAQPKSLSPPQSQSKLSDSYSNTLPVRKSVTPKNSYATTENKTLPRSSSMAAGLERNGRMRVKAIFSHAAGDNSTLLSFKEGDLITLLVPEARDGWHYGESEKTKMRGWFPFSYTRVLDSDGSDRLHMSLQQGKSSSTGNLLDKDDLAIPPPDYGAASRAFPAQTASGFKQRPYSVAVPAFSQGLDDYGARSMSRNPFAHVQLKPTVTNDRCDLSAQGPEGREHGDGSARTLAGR
UniProt Q13733, sequence (Q13733 whole entry, looked up): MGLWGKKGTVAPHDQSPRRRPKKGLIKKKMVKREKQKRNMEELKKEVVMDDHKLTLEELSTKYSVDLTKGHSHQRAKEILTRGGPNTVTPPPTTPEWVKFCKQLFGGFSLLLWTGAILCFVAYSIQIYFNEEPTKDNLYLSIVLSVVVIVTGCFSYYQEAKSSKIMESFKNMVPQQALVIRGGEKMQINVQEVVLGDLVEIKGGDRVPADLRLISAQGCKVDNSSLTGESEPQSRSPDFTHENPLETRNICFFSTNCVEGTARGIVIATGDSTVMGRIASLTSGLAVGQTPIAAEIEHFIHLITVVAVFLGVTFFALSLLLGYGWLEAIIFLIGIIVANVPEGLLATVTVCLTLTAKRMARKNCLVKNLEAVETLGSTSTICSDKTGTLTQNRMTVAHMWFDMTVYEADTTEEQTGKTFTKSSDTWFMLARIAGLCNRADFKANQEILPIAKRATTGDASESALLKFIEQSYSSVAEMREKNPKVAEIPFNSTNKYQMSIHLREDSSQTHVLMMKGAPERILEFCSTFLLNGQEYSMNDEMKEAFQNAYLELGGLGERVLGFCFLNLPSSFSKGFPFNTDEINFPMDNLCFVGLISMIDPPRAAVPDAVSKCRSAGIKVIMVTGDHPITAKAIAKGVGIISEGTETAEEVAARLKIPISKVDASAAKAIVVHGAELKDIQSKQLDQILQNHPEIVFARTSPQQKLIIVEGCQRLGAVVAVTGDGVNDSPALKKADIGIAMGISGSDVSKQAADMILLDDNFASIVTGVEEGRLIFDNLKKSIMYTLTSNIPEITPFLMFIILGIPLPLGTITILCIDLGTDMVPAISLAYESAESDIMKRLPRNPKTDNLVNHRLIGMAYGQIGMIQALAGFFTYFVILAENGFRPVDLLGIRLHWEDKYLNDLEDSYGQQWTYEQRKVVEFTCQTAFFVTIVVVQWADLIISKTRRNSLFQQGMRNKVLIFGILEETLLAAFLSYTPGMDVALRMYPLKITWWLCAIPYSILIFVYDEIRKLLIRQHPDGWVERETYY
UniProt Q8N6T3, sequence (Q8N6T3 whole entry, looked up): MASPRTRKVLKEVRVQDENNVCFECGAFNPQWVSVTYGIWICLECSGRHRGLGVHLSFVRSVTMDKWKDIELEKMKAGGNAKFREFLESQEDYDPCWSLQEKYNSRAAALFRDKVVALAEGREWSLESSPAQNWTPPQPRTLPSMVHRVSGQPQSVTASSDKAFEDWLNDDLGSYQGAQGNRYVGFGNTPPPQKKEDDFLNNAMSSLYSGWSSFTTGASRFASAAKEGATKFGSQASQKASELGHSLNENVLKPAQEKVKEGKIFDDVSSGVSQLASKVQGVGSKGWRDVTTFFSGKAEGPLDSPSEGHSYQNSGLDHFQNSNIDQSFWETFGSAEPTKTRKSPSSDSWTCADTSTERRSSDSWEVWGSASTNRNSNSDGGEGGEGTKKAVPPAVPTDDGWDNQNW
UniProt O14981, sequence (O14981 whole entry, looked up): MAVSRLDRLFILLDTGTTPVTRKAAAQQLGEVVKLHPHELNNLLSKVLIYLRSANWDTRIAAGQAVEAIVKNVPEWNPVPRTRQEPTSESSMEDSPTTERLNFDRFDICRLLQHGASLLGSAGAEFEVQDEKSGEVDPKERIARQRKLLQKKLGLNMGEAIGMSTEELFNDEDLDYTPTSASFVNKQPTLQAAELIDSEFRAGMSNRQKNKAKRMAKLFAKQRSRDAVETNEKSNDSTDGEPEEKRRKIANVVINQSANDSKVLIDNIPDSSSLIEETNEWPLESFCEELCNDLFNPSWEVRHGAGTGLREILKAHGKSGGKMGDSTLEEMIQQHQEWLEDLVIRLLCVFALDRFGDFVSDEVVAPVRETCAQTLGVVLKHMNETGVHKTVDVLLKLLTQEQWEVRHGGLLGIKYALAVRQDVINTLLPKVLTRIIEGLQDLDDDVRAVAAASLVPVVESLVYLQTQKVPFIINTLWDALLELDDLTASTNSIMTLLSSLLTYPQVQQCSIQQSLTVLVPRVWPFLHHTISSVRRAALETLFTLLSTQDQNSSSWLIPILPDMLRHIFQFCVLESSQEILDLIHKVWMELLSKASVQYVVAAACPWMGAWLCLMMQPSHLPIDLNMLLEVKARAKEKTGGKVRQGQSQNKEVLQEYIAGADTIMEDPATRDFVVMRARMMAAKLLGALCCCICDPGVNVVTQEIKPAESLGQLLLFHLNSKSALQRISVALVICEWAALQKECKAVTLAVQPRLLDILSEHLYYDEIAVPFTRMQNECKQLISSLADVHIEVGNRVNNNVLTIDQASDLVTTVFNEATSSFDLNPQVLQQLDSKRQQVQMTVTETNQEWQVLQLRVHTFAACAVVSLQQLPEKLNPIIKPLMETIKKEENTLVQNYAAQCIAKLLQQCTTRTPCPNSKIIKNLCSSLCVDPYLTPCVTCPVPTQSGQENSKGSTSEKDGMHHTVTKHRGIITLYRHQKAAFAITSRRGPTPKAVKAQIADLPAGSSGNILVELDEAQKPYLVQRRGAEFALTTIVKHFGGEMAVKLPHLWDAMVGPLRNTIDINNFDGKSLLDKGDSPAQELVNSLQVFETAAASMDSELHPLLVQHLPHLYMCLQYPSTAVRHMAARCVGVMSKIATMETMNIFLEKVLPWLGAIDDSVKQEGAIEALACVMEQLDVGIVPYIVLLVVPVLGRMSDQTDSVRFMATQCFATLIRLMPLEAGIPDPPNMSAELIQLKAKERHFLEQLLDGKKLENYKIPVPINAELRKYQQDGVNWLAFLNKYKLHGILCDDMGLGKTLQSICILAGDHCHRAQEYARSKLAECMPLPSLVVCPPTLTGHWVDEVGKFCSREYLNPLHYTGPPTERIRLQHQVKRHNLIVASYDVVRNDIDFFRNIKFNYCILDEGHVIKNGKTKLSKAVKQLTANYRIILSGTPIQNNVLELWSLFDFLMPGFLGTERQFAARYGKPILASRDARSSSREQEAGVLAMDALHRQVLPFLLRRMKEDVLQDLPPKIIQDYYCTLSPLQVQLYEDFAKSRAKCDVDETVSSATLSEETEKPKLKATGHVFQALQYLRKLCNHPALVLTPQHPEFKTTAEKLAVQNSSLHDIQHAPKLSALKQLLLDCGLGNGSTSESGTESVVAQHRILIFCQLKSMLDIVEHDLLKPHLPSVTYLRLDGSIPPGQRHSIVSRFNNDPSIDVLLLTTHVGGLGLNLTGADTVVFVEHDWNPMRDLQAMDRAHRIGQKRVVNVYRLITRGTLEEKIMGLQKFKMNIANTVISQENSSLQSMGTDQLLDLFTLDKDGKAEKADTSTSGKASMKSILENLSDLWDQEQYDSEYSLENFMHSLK
UniProt Q8WUW1, sequence (Q8WUW1 whole entry, looked up): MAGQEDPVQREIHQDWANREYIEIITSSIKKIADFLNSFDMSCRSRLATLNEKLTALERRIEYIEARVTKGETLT

Target	log2 fold change [1]	log2 fold change [2]	log2 fold change [3]	log2 fold change [4]	log2 fold change [5]	log2 fold change [6]	log2 fold change [7]	log2 fold change [8]	log2 fold change [9]	log2 fold change [10]
AGPAT5 (UniProt Q9NUQ2)	-0.169	-0.281 (active)	-0.068	0.007	0.023	-0.13	0	0.01	-0.067	-0.25
BAIAP2 (UniProt Q9UQB8)	-0.045	-0.089	0.082	0.14	-0.011	-0.05	-0.019	0.038	-0.015	-0.142
ANKRD29 (UniProt Q8N6D5)	-0.021	-0.27	-0.152	0	-0.137	-0.233	0.025	0.111	-0.039	-0.043
AP2M1 (UniProt Q96CW1)	0.072	-0.041	0	0.002	0.013	-0.006	-0.046	-0.018	0.023	0.006
BTAF1 (UniProt O14981)	-0.087	-0.265 (active)	0.061	0.086	-0.047	-0.07	0.027	-0.042	-0.055	-0.09
ATP1A4 (UniProt Q13733)	0.125	0.07	-0.025	0.081	-0.004	-0.056	-0.05	0.006	-0.057	0.26 (active)
ARFGAP1 (UniProt Q8N6T3)	-0.182	-0.545 (active)	0.056	0.026	-0.042	0.008	0.036	-0.003	-0.016	0.068
ADD1 isoform 3 (UniProt P35611)	0.077	0.015	-0.015	-0.012	-0.007	0.011	-0.039	-0.004	-0.055	0.053
ATP7B (UniProt P35670)	-0.03	-0.043	0.06	0.103	0.061	-0.031	0.024	0.069	0.034	0.009
ANXA5 (UniProt P08758)	-0.084	-0.214 (active)	0.04	0.068	0.002	-0.041	0.012	0.007	-0.04	-0.042
ARL6IP4 (UniProt Q66PJ3)	0.008	-0.009	-0.023	0.014	0.015	-0.025	0.001	0.017	-0.065	0.01
BRK1 isoform 2 (UniProt Q8WUW1)	0.074	-0.021	-0.02	0.497 (active)	0.021	-0.009	0.031	0.011	-0.053	0.137
BRD3 (UniProt Q15059)	1.63 (active)	1.46 (active)	-0.088	–	-0.065	0.681 (active)	0.073	0.019	-0.143	0.106
ANK2 (UniProt Q01484)	0.049	-0.071	-0.003	–	-0.1	0.122	-0.018	0.03	-0.128	-0.223
AKT2 (UniProt P31751)	-0.017	-0.253	0.128	0.079	-0.061	-0.175	-0.026	0.082	-0.038	-0.119
